Results taken from the supplement of paper PMC10849652.
Of roughly 7,900 targets only a part is listed; those with a hit were picked by preference. About 0.6% of all pairs of compound and target were hits. A number with no mark means an inactive call.

Experiments:
Assay in all cases: log2 fold change, soluble protein after heating vs DMSO (PISA); higher = thermal stabilisation; K562 cells, 10 uM, 30 min; active = over 0.2 and 3.5 SD of the protein, either way, in both replicates (recomputed)
[1] = compound: COC1=CC=C(C=C1)CN2C=CC3=C2C=C(C=C3)C(=O)NO
Method in brief: (§1)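 Quantification of soluble protein used TMTpro 16plex LC-MS/MS, with channel sums equalised. Samples were the supernatant after 21,000xg for 90 min of pooled aliquots from K562 cells (2×10^6 cells/mL) treated with 10 μM compound for 30 min, heated for 3 min over 48°C-58°C, and extracted in PBS with 0.5% NP-40 at 4°C. Values, from duplicates, describe thermal stability against control samples on a log2 fold-change scale.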

filanesib = compound: CON(C)C(=O)N1N=C(c2cc(F)ccc2F)S[C@@]1(CCCN)c1ccccc1 [filanesib]
Method in brief: as §1

zotarolimus = compound: CO[C@H]1C[C@@H]2CC[C@@H](C)[C@@](O)(O2)C(=O)C(=O)N2CCCC[C@H]2C(=O)O[C@H]([C@H](C)C[C@@H]2CC[C@H](n3cnnn3)[C@H](OC)C2)CC(=O)[C@H](C)/C=C(\C)[C@@H](O)[C@@H](OC)C(=O)[C@H](C)C[C@H](C)/C=C/C=C/C=C/1C [zotarolimus]
Method in brief: as §1

idasanutlin = compound: COc1cc(C(=O)O)ccc1NC(=O)[C@@H]1N[C@@H](CC(C)(C)C)[C@](C#N)(c2ccc(Cl)cc2F)[C@H]1c1cccc(Cl)c1F [idasanutlin]
Method in brief: as §1

[2] = compound: COc1cc2nc(-c3cc(F)ccc3O)nc(N[C@@H]3CNC[C@H]3C(C)(C)O)c2cc1OC
Method in brief: as §1

lapatinib = compound: CS(=O)(=O)CCNCc1ccc(-c2ccc3ncnc(Nc4ccc(OCc5cccc(F)c5)c(Cl)c4)c3c2)o1 [lapatinib]
Method in brief: as §1

alisertib = compound: COc1cc(Nc2ncc3c(n2)-c2ccc(Cl)cc2C(c2c(F)cccc2OC)=NC3)ccc1C(=O)O [alisertib]
Method in brief: as §1

gefitinib = compound: COc1cc2ncnc(Nc3ccc(F)c(Cl)c3)c2cc1OCCCN1CCOCC1 [gefitinib]
Method in brief: as §1

[3] = compound: COc1cccc2cc(-c3nc([C@H]4CC[C@H](C(=O)O)CC4)n4ncnc(N)c34)[nH]c12
Method in brief: as §1

pictilisib = compound: CS(=O)(=O)N1CCN(Cc2cc3nc(-c4cccc5[nH]ncc45)nc(N4CCOCC4)c3s2)CC1 [pictilisib]
Method in brief: as §1

Sequence of NA, A0A494C071 (A0A494C071 whole entry, looked up): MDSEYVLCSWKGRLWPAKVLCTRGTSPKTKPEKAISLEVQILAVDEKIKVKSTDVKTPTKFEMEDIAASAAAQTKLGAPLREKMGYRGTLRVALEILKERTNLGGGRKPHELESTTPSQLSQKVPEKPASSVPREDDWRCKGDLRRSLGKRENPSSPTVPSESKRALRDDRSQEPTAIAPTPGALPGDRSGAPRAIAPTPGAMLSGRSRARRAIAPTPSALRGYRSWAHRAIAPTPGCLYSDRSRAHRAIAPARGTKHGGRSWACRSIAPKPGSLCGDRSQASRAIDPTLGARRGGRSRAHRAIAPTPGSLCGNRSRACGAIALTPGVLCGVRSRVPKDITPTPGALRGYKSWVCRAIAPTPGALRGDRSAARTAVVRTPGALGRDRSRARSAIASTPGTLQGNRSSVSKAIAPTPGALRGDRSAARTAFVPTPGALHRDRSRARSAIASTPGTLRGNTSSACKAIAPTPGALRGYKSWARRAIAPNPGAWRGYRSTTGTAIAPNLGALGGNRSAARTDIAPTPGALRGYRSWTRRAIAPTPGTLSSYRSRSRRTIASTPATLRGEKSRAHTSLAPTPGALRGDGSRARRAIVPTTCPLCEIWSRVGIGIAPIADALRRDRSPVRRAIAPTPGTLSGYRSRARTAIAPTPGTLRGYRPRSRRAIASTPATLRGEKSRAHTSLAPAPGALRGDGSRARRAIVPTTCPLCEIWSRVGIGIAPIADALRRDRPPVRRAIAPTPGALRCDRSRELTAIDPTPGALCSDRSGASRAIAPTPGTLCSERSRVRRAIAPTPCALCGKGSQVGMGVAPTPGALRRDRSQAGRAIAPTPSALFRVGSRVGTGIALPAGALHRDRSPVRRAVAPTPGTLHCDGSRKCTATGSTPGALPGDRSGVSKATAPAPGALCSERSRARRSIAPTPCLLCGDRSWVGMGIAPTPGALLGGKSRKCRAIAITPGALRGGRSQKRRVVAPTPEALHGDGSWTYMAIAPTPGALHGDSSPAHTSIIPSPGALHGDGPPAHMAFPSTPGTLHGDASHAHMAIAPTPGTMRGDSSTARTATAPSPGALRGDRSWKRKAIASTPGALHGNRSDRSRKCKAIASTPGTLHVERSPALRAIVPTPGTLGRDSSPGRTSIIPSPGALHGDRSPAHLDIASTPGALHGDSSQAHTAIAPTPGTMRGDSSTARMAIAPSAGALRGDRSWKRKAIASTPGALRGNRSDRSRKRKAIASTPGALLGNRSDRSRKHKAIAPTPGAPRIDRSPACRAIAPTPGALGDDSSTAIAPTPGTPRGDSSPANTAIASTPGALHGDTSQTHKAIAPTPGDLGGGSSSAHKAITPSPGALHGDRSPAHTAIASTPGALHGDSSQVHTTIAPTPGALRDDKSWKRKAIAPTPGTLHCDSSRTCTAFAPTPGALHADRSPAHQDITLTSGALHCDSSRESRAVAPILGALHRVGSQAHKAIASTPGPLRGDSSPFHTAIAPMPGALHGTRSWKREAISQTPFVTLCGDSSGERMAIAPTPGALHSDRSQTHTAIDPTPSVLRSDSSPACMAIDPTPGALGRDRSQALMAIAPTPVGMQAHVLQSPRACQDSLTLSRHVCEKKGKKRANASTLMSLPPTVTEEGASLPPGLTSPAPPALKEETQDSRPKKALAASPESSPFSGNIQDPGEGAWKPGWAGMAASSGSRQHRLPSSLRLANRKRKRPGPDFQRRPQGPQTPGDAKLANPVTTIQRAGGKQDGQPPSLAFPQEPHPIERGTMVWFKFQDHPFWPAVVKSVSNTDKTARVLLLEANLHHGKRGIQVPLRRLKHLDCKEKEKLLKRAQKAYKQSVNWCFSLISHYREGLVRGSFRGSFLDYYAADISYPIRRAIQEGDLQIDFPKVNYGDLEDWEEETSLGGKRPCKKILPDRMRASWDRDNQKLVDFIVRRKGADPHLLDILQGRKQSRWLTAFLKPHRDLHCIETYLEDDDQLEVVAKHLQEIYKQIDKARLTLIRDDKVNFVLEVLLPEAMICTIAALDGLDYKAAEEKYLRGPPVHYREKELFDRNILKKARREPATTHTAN
Sequence of UniProt P53370 (P53370 whole entry, looked up): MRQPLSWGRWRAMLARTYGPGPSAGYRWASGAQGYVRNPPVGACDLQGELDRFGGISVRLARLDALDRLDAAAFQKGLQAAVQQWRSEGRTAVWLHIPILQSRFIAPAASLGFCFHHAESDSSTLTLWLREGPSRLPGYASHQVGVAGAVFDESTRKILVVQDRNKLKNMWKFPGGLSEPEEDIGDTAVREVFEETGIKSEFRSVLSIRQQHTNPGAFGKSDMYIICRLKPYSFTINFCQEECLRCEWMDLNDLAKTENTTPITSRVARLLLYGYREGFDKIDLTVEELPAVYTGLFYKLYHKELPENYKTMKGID
Sequence of UniProt Q9UQ49 (Q9UQ49 whole entry, looked up): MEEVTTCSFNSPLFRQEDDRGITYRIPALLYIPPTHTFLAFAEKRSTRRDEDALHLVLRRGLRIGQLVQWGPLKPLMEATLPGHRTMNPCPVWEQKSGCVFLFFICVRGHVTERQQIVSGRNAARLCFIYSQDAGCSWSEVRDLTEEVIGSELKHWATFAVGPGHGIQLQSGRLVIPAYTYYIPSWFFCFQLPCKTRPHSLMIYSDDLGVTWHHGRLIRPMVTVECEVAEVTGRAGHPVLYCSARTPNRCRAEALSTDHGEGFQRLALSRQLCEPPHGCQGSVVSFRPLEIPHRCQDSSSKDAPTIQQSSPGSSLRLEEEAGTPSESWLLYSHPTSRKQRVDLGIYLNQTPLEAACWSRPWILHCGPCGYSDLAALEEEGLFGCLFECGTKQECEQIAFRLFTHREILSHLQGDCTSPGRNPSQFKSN
Sequence of UniProt Q86UD1 (Q86UD1 whole entry, looked up): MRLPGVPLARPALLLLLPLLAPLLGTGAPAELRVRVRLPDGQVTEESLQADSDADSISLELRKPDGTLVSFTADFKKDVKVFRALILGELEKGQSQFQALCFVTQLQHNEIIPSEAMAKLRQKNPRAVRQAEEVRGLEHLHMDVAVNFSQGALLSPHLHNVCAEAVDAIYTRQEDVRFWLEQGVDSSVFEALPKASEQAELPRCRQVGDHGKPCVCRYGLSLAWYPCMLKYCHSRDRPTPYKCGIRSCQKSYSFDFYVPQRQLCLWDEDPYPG
Sequence of UniProt Q8N4C8 (Q8N4C8 whole entry, looked up): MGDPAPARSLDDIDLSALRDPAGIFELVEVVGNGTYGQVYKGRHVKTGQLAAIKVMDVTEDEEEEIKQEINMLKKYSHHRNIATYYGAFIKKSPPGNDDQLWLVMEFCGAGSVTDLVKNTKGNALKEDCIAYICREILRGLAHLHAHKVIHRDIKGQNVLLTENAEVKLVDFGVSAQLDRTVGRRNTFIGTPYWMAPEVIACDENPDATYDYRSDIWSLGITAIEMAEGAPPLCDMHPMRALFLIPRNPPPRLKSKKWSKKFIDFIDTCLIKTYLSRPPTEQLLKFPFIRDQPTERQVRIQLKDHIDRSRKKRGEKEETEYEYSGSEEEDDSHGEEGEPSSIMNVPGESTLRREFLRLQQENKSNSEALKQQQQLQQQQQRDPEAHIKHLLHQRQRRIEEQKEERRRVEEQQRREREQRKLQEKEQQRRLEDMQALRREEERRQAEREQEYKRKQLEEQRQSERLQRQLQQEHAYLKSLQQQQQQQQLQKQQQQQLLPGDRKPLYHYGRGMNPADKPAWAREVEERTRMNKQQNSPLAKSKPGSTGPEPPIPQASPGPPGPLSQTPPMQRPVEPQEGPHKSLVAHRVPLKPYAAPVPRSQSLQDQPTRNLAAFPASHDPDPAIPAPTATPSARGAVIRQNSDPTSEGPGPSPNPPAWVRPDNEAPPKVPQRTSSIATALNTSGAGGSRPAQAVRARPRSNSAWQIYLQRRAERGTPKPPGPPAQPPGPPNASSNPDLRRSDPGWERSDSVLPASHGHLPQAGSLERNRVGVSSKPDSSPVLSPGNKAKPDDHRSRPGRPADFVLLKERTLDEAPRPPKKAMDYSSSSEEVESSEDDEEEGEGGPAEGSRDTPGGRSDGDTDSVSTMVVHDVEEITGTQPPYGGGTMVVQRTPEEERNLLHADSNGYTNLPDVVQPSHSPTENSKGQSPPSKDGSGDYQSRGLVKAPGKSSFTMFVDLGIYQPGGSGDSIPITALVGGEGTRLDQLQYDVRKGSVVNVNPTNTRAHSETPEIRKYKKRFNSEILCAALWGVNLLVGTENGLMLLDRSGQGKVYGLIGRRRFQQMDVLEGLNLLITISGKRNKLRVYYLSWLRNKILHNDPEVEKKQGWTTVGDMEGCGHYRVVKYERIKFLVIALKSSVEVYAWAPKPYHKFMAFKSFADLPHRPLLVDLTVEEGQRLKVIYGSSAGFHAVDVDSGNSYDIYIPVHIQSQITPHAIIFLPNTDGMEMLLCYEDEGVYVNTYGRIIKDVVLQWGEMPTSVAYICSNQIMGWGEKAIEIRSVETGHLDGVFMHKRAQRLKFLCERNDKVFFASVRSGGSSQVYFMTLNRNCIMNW
Sequence of UniProt P0C024 (P0C024 whole entry, looked up): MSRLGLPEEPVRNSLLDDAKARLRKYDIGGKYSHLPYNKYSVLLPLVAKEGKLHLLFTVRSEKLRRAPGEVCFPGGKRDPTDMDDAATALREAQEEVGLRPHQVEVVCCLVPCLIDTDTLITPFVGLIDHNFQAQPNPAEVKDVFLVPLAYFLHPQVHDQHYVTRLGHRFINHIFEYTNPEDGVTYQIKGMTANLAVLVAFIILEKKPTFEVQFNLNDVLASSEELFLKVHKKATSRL
Sequence of UniProt Q9BT67 (Q9BT67 whole entry, looked up): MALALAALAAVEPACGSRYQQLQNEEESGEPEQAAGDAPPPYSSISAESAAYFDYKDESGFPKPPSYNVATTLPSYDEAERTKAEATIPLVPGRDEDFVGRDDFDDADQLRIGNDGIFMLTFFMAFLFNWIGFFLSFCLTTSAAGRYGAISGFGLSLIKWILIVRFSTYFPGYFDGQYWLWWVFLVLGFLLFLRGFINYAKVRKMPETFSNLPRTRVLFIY
Sequence of UniProt B2RBV5 (B2RBV5 whole entry, looked up): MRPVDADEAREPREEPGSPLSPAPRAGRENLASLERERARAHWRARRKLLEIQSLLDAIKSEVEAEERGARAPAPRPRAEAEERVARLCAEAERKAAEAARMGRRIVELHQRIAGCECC

Target	log2 fold change [1]	log2 fold change (filanesib)	log2 fold change (zotarolimus)	log2 fold change (idasanutlin)	log2 fold change [2]	log2 fold change (lapatinib)	log2 fold change (alisertib)	log2 fold change (gefitinib)	log2 fold change [3]	log2 fold change (pictilisib)
PAFAH2 (UniProt Q99487)	-0.025	-0.089	0.012	0.153	0.043	-0.037	–	–	–	–
MRPL50 (UniProt Q8N5N7)	-0.03	0.078	0.202	-0.122	-0.719 (active)	0.42	-0.078	0.004	-0.022	-0.067
NOP53 (UniProt Q9NZM5)	-0.111	0.533	-0.008	0.365	0.037	0.163	-0.1	-0.127	-0.207	-0.335
NME7 (UniProt Q9Y5B8)	-0.1	0.124	0.058	-0.041	0.015	-0.046	0.054	–	-0.077	0.071
NDFIP1 (UniProt Q9BT67)	0.051	-0.134	0.106	-0.034	–	–	-0.105	-0.155	-0.14	0.228
NA, A0A0B4J2A0	0.084	-0.045	-0.021	-0.016	-0.029	-0.026	0.129	-0.092	0.023	0.05
MINK1 (UniProt Q8N4C8)	-0.054	-0.003	0.014	0.013	-0.064	0.024	-0.042	–	0.024	-0.019
PACRGL (UniProt Q8N7B6)	–	0.056	–	–	–	–	–	–	–	–
NCOA5 (UniProt Q9HCD5)	0.046	0.209	–	–	0.04	0.047	–	0.145	–	-0.043
MTHFD1, A0A384N5Y3	–	-0.025	-0.032	0.024	0.055	-0.016	-0.011	0.075	0.001	0.107
NA (UniProt B2RBV5)	–	0.081	–	–	0.001	-0.243	-0.043	-0.33	0.028	0.061
NMU (UniProt P48645)	0.259	–	-0.018	0.057	-0.156	-0.047	–	0.162	–	-0.3
MOB3B (UniProt Q86TA1)	0.355	–	-0.087	-0.24	0.04	-0.033	-0.001	0.384	-0.011	0.067
NAP1L1 (UniProt B7Z9C2)	-0.116	–	–	-0.004	–	–	0.258	0.03	0.066	0.111
NOLC1 isoform 3 (UniProt Q14978)	–	–	-0.013	–	–	–	–	–	–	–
NA, A0A494C071	-0.265	–	-0.011	-0.392	–	–	0.016	0.367	0.143	0.277
MSANTD2 (UniProt Q6P1R3)	–	-0.107	–	–	–	–	–	–	–	–
NDUFA7 (UniProt M0R0N0)	–	-0.042	–	–	–	–	–	–	–	–
NUDT6 (UniProt P53370)	0.017	–	-0.173	–	0.175	-0.017	0.012	-0.025	-0.084	–
OXR1 isoform 2 (UniProt Q8N573)	-0.175	–	-0.014	-0.009	0.018	-0.061	–	0.014	–	-0.073
NKTR (UniProt P30414)	–	–	–	–	0.295	-0.173	0.064	–	0.109	–
OGFOD2 (UniProt Q6N063)	-0.275	–	0.034	0.073	–	–	0.007	0.071	-0.033	-0.144
NIPSNAP2 (UniProt C9J7B1)	–	0.05	–	-0.38	–	–	-0.041	–	-0.047	–
NECTIN2 isoform 2 (UniProt Q92692)	0.106	0.094	–	0.061	–	–	-0.016	-0.048	0.093	-0.368

Target	log2 fold change [1]	log2 fold change (filanesib)	log2 fold change (zotarolimus)	log2 fold change (idasanutlin)	log2 fold change [2]	log2 fold change (lapatinib)	log2 fold change (alisertib)	log2 fold change (gefitinib)	log2 fold change [3]	log2 fold change (pictilisib)
MLH1 (UniProt P40692)	–	–	0.024	0.03	-0.135	0.091	-0.171	–	-0.1	0.083
NKAP (UniProt Q8N5F7)	-0.005	–	0.112	0.115	-0.051	0.09	0.037	-0.029	-0.13	-0.013
MYO19 (UniProt Q96H55)	-0.083	–	0.071	-0.116	0.081	0.276	–	0.024	–	0.567 (active)
NA, A0A1W2PSA9	–	–	-0.275	0.049	–	–	–	–	–	-0.179
MORC2 (UniProt Q9Y6X9)	0.195	–	–	-0.018	0.134	-0.118	-0.012	–	-0.013	–
NUDT7 (UniProt P0C024)	0.023	-0.092	–	–	–	–	–	0.05	–	0.115
NELFCD (UniProt Q8IXH7)	0.006	–	-0.071	0	0.179	-0.006	–	-0.052	–	-0.061
OSBPL2 (UniProt Q9H1P3)	–	–	0.085	–	-0.187	1.57 (active)	-0.019	–	-0.042	–
NOS1AP (UniProt O75052)	–	–	-0.098	–	-0.09	-0.1	0.353	–	-0.118	–
MRM2 (UniProt Q9UI43)	–	–	0.11	0.518 (active)	0.078	0.108	–	0.066	–	–
ORC3 (UniProt Q9UBD5)	–	–	–	-0.167	–	–	–	–	–	–
NEU3 isoform 2 (UniProt Q9UQ49)	–	-0.286	–	–	0.301	-0.126	–	–	–	–
NCBP2AS2 (UniProt Q69YL0)	–	-0.09	-0.051	-0.023	-0.42 (active)	-0.093	-0.058	-0.137	0.044	0.033
MXRA7 isoform 3 (UniProt P84157)	–	–	–	–	0.077	-0.27	–	–	–	–
NA (UniProt J3KR12)	0.123	–	–	–	–	–	-0.116	-0.134	0.077	–
MOB2 isoform 3 (UniProt Q70IA6)	–	–	0.205	–	-0.184	0.025	-0.066	0.051	0.02	0.06
OVCA2 (UniProt Q8WZ82)	-0.206	–	–	-0.023	0.201	-0.014	0.102	-0.143	-0.318	-0.176
NRGN (UniProt Q92686)	-0.831	–	–	0.023	-0.108	0.107	–	-0.012	–	0.404
MMADHC (UniProt Q9H3L0)	-0.031	–	0.102	-0.135	0.056	0.176	0.006	0.305	0.013	-0.114
MON1A (UniProt Q86VX9)	-0.118	-0.023	–	–	-0.042	-0.003	0.291	0.427	0.049	-0.011
NASP isoform 2 (UniProt P49321)	–	–	–	–	–	–	-0.129	–	-0.58	–
OAF (UniProt Q86UD1)	–	-0.017	–	–	–	–	-0.239	–	0.539 (active)	–
MT-ND2 (UniProt P03891)	-0.029	–	0.065	-0.143	-0.131	-0.008	0.04	0.106	0.074	0.139
